In test [1] the target is Cytochrome P450 3A4 (Homo sapiens) (UniProt P08684). The test is described as follows: qHTS Assay for Inhibitors and Substrates of Cytochrome P450 3A4 (AID 884). Further: nearly all actives have a fitted effect of over 50% in size. Further: potency means the concentration at half of the fitted maximal effect. The gist of the method: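 20 nM human CYP3A4 with 25 uM Luciferin-PPXE (at KM) in 200 mM KPO4, preincubated 10 min with compound; NADPH regeneration started a 60 min RT reaction. Luciferin detected by luminescence, normalized to 57 uM ketoconazole as full inhibition.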
(qHTS replaces the single test concentration by a dilution series.)

Test [2] is described as follows: MultiTox-Fluor Cytotoxicity Assay - LYMP1-001 - Live Cells (AID 947). Further: potency means the concentration at half of the fitted maximal effect.
Test [3] is described as follows: MultiTox-Fluor Cytotoxicity Assay - LYMP1-002 - Dead Cells (AID 960). Further: nearly all actives have a fitted effect of over 60% in size. Further: potency means the concentration at half of the fitted maximal effect. The gist of the method: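 Human lymphoblastoid cells (LYMP1-002), 2500/well in complete medium, were exposed to compounds for 16 hr at 37 C. Dead-cell protease activity was read as bis-AAF-R110 fluorescence (Ex/Em 485/520), normalized to DMSO and 15 uM tetraoctylammonium bromide; AC50 from Hill fits.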

A short description of test [4]: Cell Viability - LYMP2-004 (AID 966). Further: nearly all actives have a fitted effect of over 65% in size. Further: potency means the concentration at half of the fitted maximal effect. The gist of the method:
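Human lymphoblastoid cells (2500/well) in complete medium were treated with compounds for 24 hr at 37 C, then intracellular ATP was measured by CellTiter-Glo luminescence. AC50 values came from Hill-equation fits of concentration-response data.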

A short description of test [5]: Cell Viability - LYMP1-002 - Assay at 24 hr (AID 993). Further: potency means the concentration at half of the fitted maximal effect. The gist of the method:
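Human lymphoblastoid LYMP1-002 cells, 2500/well in complete medium, were treated with compounds for 24 h at 37 C; intracellular ATP was read by CellTiter-Glo luminescence. AC50 values came from Hill-equation fits of qHTS concentration-response data.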

Test [6] has as its target Thyroid hormone receptor beta (Homo sapiens) (UniProt P10828). Nature of the test: qHTS assay for small molecule agonists of thyroid hormone receptor beta signaling (AID 588545; calls by dose curve;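 further: 0% = DMSO only and 100% = 10 nM T3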). The gist of the method:
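Efficacy and EC50 values derive from Hill fits of qHTS titration data, normalized to 10 nM T3 and DMSO-only wells. HEK 293 reporter cells were stimulated for 18 hrs at 37 C, with beta-lactamase activity measured by CCF4 fluorescence.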

In test [7] the target is Voltage-gated inwardly rectifying potassium channel KCNH2 (Homo sapiens) (UniProt Q12809). The test is described as follows: qHTS Assay for Small Molecule Inhibitors of the Human hERG Channel Activity (AID 588834).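 Further: top concentration of the series differs between compounds; on the % scale 0 is the no-effect control and ±100 the full control effect; lower thallium flux fluorescence means stronger hERG block; nearly all actives have a fitted effect of over 50% in size.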 The gist of the method:
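Blockade is seen as reduced FluxOR thallium-flux fluorescence in U2OS cells expressing hERG from a BacMam construct, in Opti-MEM with 2% FCS. Concentration-response data fitted to the Hill equation for AC50.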

A short description of test [8]: qHTS assay for small molecule activators of the p53 signaling pathway (AID 651743; active means well fitted activation curve with a large enough effect in the signal ratio, not every such curve was filed as active; the % refers to the signal ratio; further: series mostly up to about 92 µM; % of control where 0% means no effect). Conditions: HCT-116 p53RE-bla, beta-lactamase FRET ratio, 16 h; activation: stronger effect = higher value. The gist of the method:
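HCT-116 p53RE-bla, 4,000 cells/well; 5 h settle; cpd/DMSO 16 h, 37 C; LiveBLAzer B/G 2 h RT; fluorescence intensity.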

Test [9] can be described thus: qHTS assay for small molecule disruptors of the mitochondrial membrane potential - 1 hr assay (AID 651754; calls by dose curve; further: on the % scale 0 is the no-effect control and ±100 the full control effect; nearly all actives have a fitted effect of over 35% in size). The gist of the method:
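HepG2 cells, attached overnight at 37C, were exposed to compound or DMSO vehicle for 1 hr at 37C, 5% CO2, then stained with Mito-MPS dye for 30 min. Red aggregate versus green monomer fluorescence reports membrane potential.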

Test [10] can be described thus: qHTS assay for small molecule disruptors of the mitochondrial membrane potential - 5 hr assay (AID 651755; calls by dose curve; further: on the % scale 0 is the no-effect control and ±100 the full control effect; nearly all actives have a fitted effect of over 40% in size). The gist of the method: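 HepG2 cells (2,000/well), attached overnight, exposed to compound 5 hr at 37C, then Mito-MPS dye 30 min. Fluorescence read for monomers (490/535 nm) and aggregates (540/590 nm).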
Test [11] has as its target Tumor necrosis factor (Homo sapiens) (UniProt P01375). The test is described as follows: qHTS assay to identify small molecules that stimulate Tumor Necrosis Factor-alpha (TNF-alpha) secretion (AID 651757; active means well fitted curve in the direction sought with a large enough effect in the signal ratio; the % refers to the signal ratio; further: 0% is about no effect). The gist of the method:
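THP-1 cells were exposed to compounds for 17 hrs at 37 C, after which secreted TNF-alpha was measured by homogeneous HTRF (TR-FRET) using cryptate- and XL665-labeled anti-TNF-alpha antibodies, read after 3 hr at room temperature.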

The nature of test [12]: qHTS assay for environmental chemicals that activate the Aryl hydrocarbon Receptor (AhR) signaling pathway (AID 651777). Further: % of control where 0% means no effect; nearly all actives have a fitted effect of over 15% in size. Conditions: 1A2-DRE human hepatoma cells, luciferase, 24 h; activation: stronger effect = higher value. The gist of the method: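 Stable CYP1A2 promoter/DRE-luciferase human hepatoma line treated 24 hr; One-Glo luminescence, 30 min RT.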
Test [13] in a line: qHTS assay for small molecule agonists of the antioxidant response element (ARE) signaling pathway measured by Nrf2-dependant transcriptional activity (AID 720636; active means well fitted curve in the direction sought with a large enough effect in the repeat runs; an effect the other way counts as inactive or inconclusive; further: potency means the concentration at half of the fitted maximal effect;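 on activation: HepG2 cells with an ARE-driven luciferase reporter; % of control where 0% means no effect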). The gist of the method:
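Reporter gene assay, HepG2 ARE-luc: 16 hr compound, 37 C, 5% CO2; read-out luciferase luminescence.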

A short description of test [14]: qHTS assay for small molecule antagonists of the retinoid-related orphan receptor gamma (ROR-gamma) signaling pathway - cell viability counter screen (AID 720652; active means well fitted curve in the direction sought with a large enough effect in the repeat runs; an effect the other way counts as inactive or inconclusive;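 further: CHO reporter cells with doxycycline-induced ROR-gamma expression; series mostly up to about 92 µM; compound exposure lasted 16 hr before ATP read; on the % scale 0 is the no-effect control and ±100 the full control effect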). The gist of the method: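 Counter screen in CHO cells carrying TET-inducible ROR-gamma and an ROR response element-luciferase reporter; cells plated 5 hr, compound pinned, doxycycline added, then 16 hr at 37 C. Viability read as intracellular ATP by CellTiter-Glo luminescence.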

A short description of test [15]: qHTS assay for small molecule activators of the human pregnane X receptor (PXR) signaling pathway (AID 720659; call rule not given here; further: 0% is about no effect).
For test [16], the target named is Peroxisome proliferator-activated receptor gamma (Homo sapiens) (UniProt P37231). The test is described as follows: qHTS assay for small molecule agonists of peroxisome proliferator-activated receptor gamma signaling (AID 588536; active means well fitted curve in the direction sought with a large enough effect in the signal ratio, with a control signal flat, not every such curve was filed as active; the % refers to the signal ratio;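 further: 0% = DMSO basal wells and 100% = rosiglitazone at 2 µM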). The gist of the method: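 Test agents, titrated, stimulated HEK293 UAS-bla cells overnight (16 h, 37 C). Substrate CCF4 was then added for two hours at room temperature before fluorescence reading.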

A short description of test [17]: qHTS assay for small molecule agonists of retinoid X receptor alpha signaling (AID 588544; calls by dose curve;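 on activation: 0% = DMSO basal wells and 100% = reference agonist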). The following applies: HEK293T RXRa-UAS-bla, beta-lactamase reporter, 18 h; 530 nm emission.
Test [18] deals with Retinoic acid receptor RXR-alpha (Homo sapiens) (UniProt P19793). Described as above.
Test [19] deals with Thyroid hormone receptor beta (Homo sapiens) (UniProt P10828). Nature of the test: qHTS assay for small molecule antagonists of thyroid hormone receptor beta signaling (AID 588547; active means well fitted inhibition curve with a large enough effect in the signal ratio, with a control signal flat, not every such curve was filed as active; the % refers to the signal ratio;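 further: cells stimulated with 0.4 nM T3 agonist during compound exposure; series mostly up to about 77 µM; on the % scale 0 is the no-effect control and ±100 the full control effect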). The following applies: TR-UAS-bla HEK293, beta-lactamase ratio, antagonist mode, 18 h. The gist of the method:
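TR-UAS-bla GripTite HEK293 cells in 2% charcoal/dextran FBS medium; compounds 0.59 nM to 92 uM with T3 at 0.4nM final, 18 h at 37 C. Beta-lactamase read by CCF4 fluorescence (460/530 nm); Hill fits gave IC50 and efficacy.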

For test [20], the target named is Nuclear receptor subfamily 1 group I member 2 (Rattus norvegicus) (UniProt Q9R1A7). The test is described as follows: qHTS assay for small molecule activators of the rat pregnane X receptor (rPXR) signaling pathway (AID 651751; call rule not given here; further: 0% is about no effect). The following applies: rPXR reporter cells, luciferase (One-Glo), 24 h.

The structures appear in SMILES notation. “And” between values parts separate entries of the source, which are not always exact repeats. Identical values can stand only once. Records with an inconclusive call do not appear. The source made the active and inactive calls. Unless noted, the call rests on the fitted dose curve; in most records, active means well fitted curve in the direction sought with a large enough effect; inconclusive means small, poorly fitted or top-dose-only effect, or another doubt; inactive means no such curve, though single readings can be large; an effect the other way counts as inactive or inconclusive.

Chain of Thyroid hormone receptor beta (Homo sapiens) (P10828 whole entry, looked up): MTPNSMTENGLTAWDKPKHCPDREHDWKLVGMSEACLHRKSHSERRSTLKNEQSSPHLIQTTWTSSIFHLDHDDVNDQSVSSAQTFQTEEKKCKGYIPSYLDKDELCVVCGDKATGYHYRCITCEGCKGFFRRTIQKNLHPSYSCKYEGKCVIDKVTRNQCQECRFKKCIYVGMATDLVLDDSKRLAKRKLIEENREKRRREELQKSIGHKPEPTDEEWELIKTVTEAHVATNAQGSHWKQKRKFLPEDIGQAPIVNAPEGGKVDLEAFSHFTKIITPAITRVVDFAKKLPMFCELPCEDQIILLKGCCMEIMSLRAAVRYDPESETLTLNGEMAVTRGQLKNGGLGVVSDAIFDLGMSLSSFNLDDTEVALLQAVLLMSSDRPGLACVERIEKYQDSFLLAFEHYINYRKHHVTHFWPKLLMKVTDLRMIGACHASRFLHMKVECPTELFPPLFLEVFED
Chain of Retinoic acid receptor RXR-alpha (Homo sapiens) (P19793 whole entry, looked up): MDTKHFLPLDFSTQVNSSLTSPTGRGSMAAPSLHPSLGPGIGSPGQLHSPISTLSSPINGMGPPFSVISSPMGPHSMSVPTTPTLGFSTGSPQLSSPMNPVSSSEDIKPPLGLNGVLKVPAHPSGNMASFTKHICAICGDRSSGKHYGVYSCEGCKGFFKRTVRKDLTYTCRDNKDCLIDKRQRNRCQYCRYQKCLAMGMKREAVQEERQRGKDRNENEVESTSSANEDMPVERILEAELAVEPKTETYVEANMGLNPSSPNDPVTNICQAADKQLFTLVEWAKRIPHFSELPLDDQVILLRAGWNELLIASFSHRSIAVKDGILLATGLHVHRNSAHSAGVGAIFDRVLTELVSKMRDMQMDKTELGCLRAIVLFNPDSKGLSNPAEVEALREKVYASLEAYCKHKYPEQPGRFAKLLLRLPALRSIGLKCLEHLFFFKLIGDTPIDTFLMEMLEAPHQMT
Chain of Tumor necrosis factor (Homo sapiens) (P01375 whole entry, looked up): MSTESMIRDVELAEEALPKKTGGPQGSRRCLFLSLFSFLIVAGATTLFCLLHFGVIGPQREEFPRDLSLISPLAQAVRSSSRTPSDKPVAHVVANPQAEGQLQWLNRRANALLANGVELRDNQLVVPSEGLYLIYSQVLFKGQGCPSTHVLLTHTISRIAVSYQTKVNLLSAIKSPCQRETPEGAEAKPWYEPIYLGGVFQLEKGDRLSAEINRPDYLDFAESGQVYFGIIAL
Chain of Nuclear receptor subfamily 1 group I member 2 (Rattus norvegicus) (Q9R1A7 whole entry, looked up): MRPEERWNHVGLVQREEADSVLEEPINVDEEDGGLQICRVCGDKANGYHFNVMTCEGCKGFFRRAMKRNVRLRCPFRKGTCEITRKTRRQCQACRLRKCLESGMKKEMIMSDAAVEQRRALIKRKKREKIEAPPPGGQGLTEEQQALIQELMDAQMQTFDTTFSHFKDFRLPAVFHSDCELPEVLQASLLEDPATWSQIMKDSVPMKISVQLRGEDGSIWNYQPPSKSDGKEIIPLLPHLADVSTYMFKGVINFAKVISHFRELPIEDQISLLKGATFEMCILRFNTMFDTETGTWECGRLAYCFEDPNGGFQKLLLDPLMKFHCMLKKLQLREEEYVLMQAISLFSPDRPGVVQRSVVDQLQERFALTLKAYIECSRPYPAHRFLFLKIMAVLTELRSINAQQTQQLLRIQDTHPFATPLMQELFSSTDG
Chain of Peroxisome proliferator-activated receptor gamma (Homo sapiens) (P37231 whole entry, looked up): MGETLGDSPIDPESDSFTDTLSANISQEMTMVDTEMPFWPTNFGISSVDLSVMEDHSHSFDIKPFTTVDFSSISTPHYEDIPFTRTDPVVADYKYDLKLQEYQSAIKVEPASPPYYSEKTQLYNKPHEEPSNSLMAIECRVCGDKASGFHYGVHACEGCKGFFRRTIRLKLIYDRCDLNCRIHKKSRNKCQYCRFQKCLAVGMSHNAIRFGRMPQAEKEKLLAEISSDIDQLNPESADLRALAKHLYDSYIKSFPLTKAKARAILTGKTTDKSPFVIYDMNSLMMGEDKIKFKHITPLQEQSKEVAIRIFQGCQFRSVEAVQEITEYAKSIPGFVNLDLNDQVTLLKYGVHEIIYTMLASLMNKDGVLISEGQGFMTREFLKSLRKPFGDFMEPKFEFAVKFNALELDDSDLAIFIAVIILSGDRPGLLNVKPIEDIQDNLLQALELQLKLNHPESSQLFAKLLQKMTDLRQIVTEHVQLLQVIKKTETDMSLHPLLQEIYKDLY
Chain of Voltage-gated inwardly rectifying potassium channel KCNH2 (Homo sapiens) (Q12809 whole entry, looked up): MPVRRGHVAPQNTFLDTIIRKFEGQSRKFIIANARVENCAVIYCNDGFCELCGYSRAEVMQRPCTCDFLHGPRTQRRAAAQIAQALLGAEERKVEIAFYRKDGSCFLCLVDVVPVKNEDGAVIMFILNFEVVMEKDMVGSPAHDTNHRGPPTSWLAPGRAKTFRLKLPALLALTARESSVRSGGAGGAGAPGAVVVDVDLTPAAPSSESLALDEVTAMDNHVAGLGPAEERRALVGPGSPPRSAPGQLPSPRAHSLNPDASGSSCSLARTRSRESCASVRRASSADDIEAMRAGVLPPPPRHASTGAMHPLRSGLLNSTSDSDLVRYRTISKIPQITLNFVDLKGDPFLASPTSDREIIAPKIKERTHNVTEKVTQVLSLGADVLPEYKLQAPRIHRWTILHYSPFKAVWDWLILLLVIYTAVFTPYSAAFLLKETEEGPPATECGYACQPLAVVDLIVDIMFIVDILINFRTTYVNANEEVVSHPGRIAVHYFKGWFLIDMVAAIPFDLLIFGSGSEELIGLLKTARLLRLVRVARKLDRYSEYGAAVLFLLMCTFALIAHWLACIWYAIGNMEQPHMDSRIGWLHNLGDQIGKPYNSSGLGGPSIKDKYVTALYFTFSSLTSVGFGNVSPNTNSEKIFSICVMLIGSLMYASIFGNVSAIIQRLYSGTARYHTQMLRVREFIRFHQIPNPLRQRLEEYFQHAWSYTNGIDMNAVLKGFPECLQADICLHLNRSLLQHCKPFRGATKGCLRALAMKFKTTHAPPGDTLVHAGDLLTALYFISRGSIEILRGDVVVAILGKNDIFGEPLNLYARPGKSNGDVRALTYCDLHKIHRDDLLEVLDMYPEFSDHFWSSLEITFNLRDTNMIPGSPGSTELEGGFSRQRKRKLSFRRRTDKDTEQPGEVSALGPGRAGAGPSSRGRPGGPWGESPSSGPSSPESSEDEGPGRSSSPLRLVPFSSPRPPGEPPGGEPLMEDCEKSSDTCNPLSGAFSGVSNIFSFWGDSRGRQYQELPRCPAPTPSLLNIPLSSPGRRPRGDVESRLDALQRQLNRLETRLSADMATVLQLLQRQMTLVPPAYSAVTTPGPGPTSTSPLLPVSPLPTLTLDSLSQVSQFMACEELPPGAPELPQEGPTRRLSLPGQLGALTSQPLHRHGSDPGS
Chain of Cytochrome P450 3A4 (Homo sapiens) (P08684 whole entry, looked up): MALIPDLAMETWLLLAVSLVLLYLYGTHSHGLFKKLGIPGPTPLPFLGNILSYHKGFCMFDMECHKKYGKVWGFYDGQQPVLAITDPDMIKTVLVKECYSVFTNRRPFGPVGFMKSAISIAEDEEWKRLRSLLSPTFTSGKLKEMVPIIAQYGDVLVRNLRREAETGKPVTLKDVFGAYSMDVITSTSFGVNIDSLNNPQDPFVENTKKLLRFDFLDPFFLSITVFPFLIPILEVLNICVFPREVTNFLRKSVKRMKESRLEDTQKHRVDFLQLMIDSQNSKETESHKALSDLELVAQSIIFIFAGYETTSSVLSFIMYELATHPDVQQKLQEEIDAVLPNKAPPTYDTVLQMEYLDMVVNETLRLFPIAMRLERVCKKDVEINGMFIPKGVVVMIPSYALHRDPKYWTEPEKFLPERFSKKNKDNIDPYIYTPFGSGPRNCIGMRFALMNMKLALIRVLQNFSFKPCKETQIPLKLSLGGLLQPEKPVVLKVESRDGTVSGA

With `C=CC(=O)OCCOCCOCCOCCOC(=O)C=C`, the Potency result in test [1], in test [7], in test [9], in test [10] and in test [14] was “inactive” in each case. Besides, the Potency in test [2] is 31.6 µM (active) and 39.8 µM (active); in test [3] it was 20 µM (active) and 25.1 µM (active); in test [4], 7.94 µM (active) and 12.6 µM (active); in [5] it was 25100 nM (active); in [13], 66800 nM (active). Moreover, the compound was called inactive in test [6], in [11] and in test [15]. For the same compound, the activation is 28.9% (inactive) and 15.6% (inactive) in test [8]; 1.73% (inactive) and 5.16% (inactive) in [12].

`O=C(O)CC(C(=O)O)C(CC(=O)O)C(=O)O` (centres undefined): the Potency entry in test [1], in test [2], in test [3], in test [4], in test [5] and in [7] was “inactive” throughout. Besides, the Potency result in [9], in test [10], in [13] and in [14] was “inactive” throughout. Besides, the call in test [16], in test [18], in test [6], in test [11] and in test [15] was inactive. Moreover, the max response in test [17] was 3.34% and -3.12%; in test [20], -5.76% (inactive) and 4.78% (inactive). For the same compound, the activity change % (negative = inhibition) in test [19] is -3.7% (inactive) and -9.45% (inactive). The activation was -3.49% (inactive) and -0.408% (inactive) in test [8]; -0.527% (inactive) and 0.126% (inactive) in test [12].

With `COc1ccc(CNc2ncncc2-c2ccccc2OC)c(OC)c1`, the Potency in test [1] is 316 nM (active).

Consider `COc1ccc2[nH]cc(CCNc3nc(-c4ccccc4OC)nc4ccccc34)c2c1`, for which the Potency in test [1] was 2510 nM (active).

On to `Cc1ccccc1C`, for which the Potency result in [1], in test [2], in [3], in test [4], in test [5] and in test [7] was “inactive” in each case. For the same compound, the Potency entry in test [9], in test [10], in test [13] and in [14] was “inactive” in each case. In addition, the compound was classed as inactive in test [16], in test [18], in [6], in test [11] and in [15]. Further, the max response is -0.877% and 16.9% in test [17]; -1.06% (inactive) and 4.02% (inactive) in [20]. The activity change % (negative = inhibition) in [19] is 8.96% (inactive) and 15% (inactive). The activation is -3.02% (inactive) and -3.15% (inactive) in test [8]; 1.3% (inactive) and -0.327% (inactive) in test [12].

With `c1ccc2c(c1)c1cccc3ccc4cccc2c4c31`, the Potency result in test [1], in [2], in [3], in test [4], in test [5] and in [7] was “inactive” each time. The Potency entry in test [9], in [10] and in test [14] was “inactive” each time. For the same compound, the max response was -17% and -12.4% in test [17]; 4.91% (inactive) and -2.4% (inactive) in test [20]. For the same compound, the call in test [18] and in test [15] was inactive. In addition, the activity change % (negative = inhibition) in test [19] was 6.13% (inactive) and -3.87% (inactive). Also, the activation in test [8] was 8.13% (inactive) and 3.99% (inactive); in test [12], 0.979% (inactive) and 4.09% (inactive).

Regarding `COc1ccc2[nH]cc(CCNc3ncncc3-c3ccccc3C(F)(F)F)c2c1`, in [1], the Potency was 251 nM (active).

As to `Cc1ccc([N+](=O)[O-])c(C)c1`, the Potency entry in [1], in [2], in test [3], in test [4], in [5] and in test [7] was “inactive” throughout. For the same compound, the Potency result in test [9], in test [10], in [13] and in test [14] was “inactive” throughout. In addition, the compound was called inactive in test [16], in [18], in test [6], in [11] and in [15]. Moreover, the max response in [17] was -5.33% and -0.658%; in test [20], 3.04% (inactive) and -0.0498% (inactive). Further, in test [19], the activity change % (negative = inhibition) was -7.14% (inactive) and -11% (inactive). Moreover, the activation in [8] is 0.814% (inactive) and -2.3% (inactive); in [12] it was -0.465% (inactive) and 2.75% (inactive).

The values are drawn from PubChem BioAssay (NCATS).
